# Measurements taken from PubChem BioAssay (EPA / NIEHS).
# Inconclusive results are not listed. Active and inactive are the calls of the source. How the source made its calls, unless noted: active means hit-call score of the fitted dose curve at least 0.9, where 1 is the maximum; inconclusive means response in the unintended direction; inactive means score below 0.9.
# Columns and labels:
# [1] = biological target: human Retinoid X Receptor beta (RXRb), RXRB (gene 6257) (UniProt P28702); assay: ATG_RXRb_TRANS: Attagene TRANS-FACTORIAL HepG2 Assay for human Retinoid X Receptor beta (RXRb) (AID 2283013)
# Outline: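 After a 24 h incubation with test chemical, transfected HepG2 cells carrying NR-Gal4 fusions and GAL4-UAS reporter transcription units yield RNA whose reporter cDNA is FAM-labelled, HpaI-cut and sized by capillary electrophoresis; increases over DMSO are scored.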
# [2] = biological target: human Thyroid Receptor alpha (THRa1), THRA (gene 7067) (UniProt P10827); assay: ATG_THRa1_TRANS: Attagene TRANS-FACTORIAL HepG2 Assay for human Thyroid Receptor alpha (THRa1) (AID 2283014)
# Outline: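 Reporter transcript induction, read by capillary electrophoresis of 6-FAM-labelled RT-PCR products, reflects activity of a transfected THRa1-Gal4 fusion in HepG2 liver cells. Cells were dosed for 24 h; activity was fitted in the positive direction against DMSO.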
# [3] = biological target: human Vitamin D Receptor (VDR), VDR (gene 7421) (UniProt P11473); assay: ATG_VDR_TRANS: Attagene TRANS-FACTORIAL HepG2 Assay for human Vitamin D Receptor (VDR) (AID 2283022)
# Outline: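 Steps: transfect HepG2 with GAL4-UAS-driven reporter constructs; dose compounds 24 h; isolate RNA, reverse-transcribe, PCR-amplify with 6-FAM-labelled primer extension and HpaI digestion; quantify fragments by capillary electrophoresis relative to DMSO.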
# [4] = read-out: E-selectin (Homo sapiens) (UniProt P16581); assay: BSK_3C_Eselectin: BioMAP Diversity Plus: 3C Assay for Eselectin Biomarker Activity (AID 2283015; active means hit-call score of the fitted dose curve at least 0.9, where 1 is the maximum; inactive means score below 0.9;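 further: cell surface E-selectin protein quantified by ELISA 24 h after dosing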); conditions: primary human endothelial cells (HUVEC); actives raise or lower the signal
# Outline: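 ELISA read-out of E-selectin on endothelial monolayers after 24 h chemical treatment. Human umbilical vein primary cells served as the system, with DMSO defining baseline activity for bidirectional fitting.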
# [5] = read-out: Interleukin-1 alpha (IL1a), IL1A (gene 3552); assay: BSK_BE3C_IL1a: BioMAP Diversity Plus: BE3C Assay for Interleukin-1 alpha (IL1a) Biomarker Activity (AID 2283016; active means hit-call score of the fitted dose curve at least 0.9, where 1 is the maximum; inactive means score below 0.9); conditions: primary human bronchial epithelial cells; actives raise or lower the signal
# Outline: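 Measured in human lung primary bronchial epithelial cells: IL-1a by ELISA at 24 h after dosing, with bidirectional fitting against DMSO.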
# [6] = read-out: Monocyte Chemoattractant Protein-1 (MCP1), CCL2 (gene 6347); assay: BSK_3C_MCP1: BioMAP Diversity Plus: 3C Assay for Monocyte Chemoattractant Protein-1 (MCP1) Biomarker Activity (AID 2283017; active means hit-call score of the fitted dose curve at least 0.9, where 1 is the maximum; inactive means score below 0.9); conditions: primary human endothelial cells (HUVEC); actives raise or lower the signal
# Outline: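 ELISA read-out of MCP-1 from human umbilical vein endothelial cell cultures harvested 24 h post-dosing. Gain or loss of signal was fitted relative to DMSO.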
# [7] = read-out: Monocyte Chemoattractant Protein-1 (MCP1), CCL2 (gene 6347); assay: BSK_4H_MCP1: BioMAP Diversity Plus: 4H Assay for Monocyte Chemoattractant Protein-1 (MCP1) Biomarker Activity (AID 2283018; active means hit-call score of the fitted dose curve at least 0.9, where 1 is the maximum; inactive means score below 0.9); conditions: primary human endothelial cells (HUVEC); actives raise or lower the signal
# Outline: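 Primary human umbilical vein endothelium is exposed to chemical for 24 h before MCP-1 is assayed by ELISA. Concentration-response fitted bidirectionally relative to DMSO.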
# [8] = read-out: Human Leukocyte Antigen - DR isotype (HLADR), HLA-DRA (gene 3122); assay: BSK_3C_HLADR: BioMAP Diversity Plus: 3C Assay for Human Leukocyte Antigen - DR isotype (HLADR) Biomarker Activity (AID 2283019; active means hit-call score of the fitted dose curve at least 0.9, where 1 is the maximum; inactive means score below 0.9;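 further: ELISA of cell-surface HLA-DR on HUVEC 24 h after dosing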); conditions: primary human endothelial cells (HUVEC); actives raise or lower the signal
# Outline: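 ELISA readout of surface HLA-DR on human umbilical vein endothelium, taken 24 h after chemical treatment. Gain- and loss-of-signal were both fitted relative to DMSO.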
# [9] = read-out: Interleukin-8 (IL8), CXCL8 (gene 3576); assay: BSK_3C_IL8: BioMAP Diversity Plus: 3C Assay for Interleukin-8 (IL8) Biomarker Activity (AID 2283020; active means hit-call score of the fitted dose curve at least 0.9, where 1 is the maximum; inactive means score below 0.9); conditions: primary human endothelial cells (HUVEC); actives raise or lower the signal
# Outline: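 Using DMSO-treated wells as the baseline, bidirectional curve fitting was applied to ELISA-measured IL-8 from human umbilical vein endothelial cultures sampled 24 h after compound addition.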
# [10] = read-out: Monokine induced gamma interferon (MIG), CXCL9 (gene 4283); assay: BSK_3C_MIG: BioMAP Diversity Plus: 3C Assay for Monokine induced gamma interferon (MIG) Biomarker Activity (AID 2283021; active means hit-call score of the fitted dose curve at least 0.9, where 1 is the maximum; inactive means score below 0.9); conditions: primary human endothelial cells (HUVEC); actives raise or lower the signal
# Outline: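 ELISA-measured MIG in dosed HUVEC 3C cultures at 24 h, analysed by bidirectional fitting with DMSO defining baseline activity.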
# [11] = BSK_3C_SRB: Viability Assessment in the BioMAP Diversity Plus: 3C Assay (AID 2283023; active means hit-call score of the fitted dose curve at least 0.9, where 1 is the maximum; inactive means score below 0.9;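 further: fitted both ways against DMSO so a hit may be signal rise or drop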); conditions: primary human endothelial cells (HUVEC)
# Outline: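 Absorbance at 560 nm of sulforhodamine B-stained (0.1%) total protein served as a cytotoxicity readout in human umbilical vein endothelial cells, 24 h after chemical treatment. Signal was fitted bidirectionally relative to DMSO.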
# [12] = read-out: Matrix Metallopeptidase 1 (MMP1), MMP1 (gene 4312); assay: BSK_BE3C_MMP1: BioMAP Diversity Plus: BE3C Assay for Matrix Metallopeptidase 1 (MMP1) Biomarker Activity (AID 2283024; active means hit-call score of the fitted dose curve at least 0.9, where 1 is the maximum; inactive means score below 0.9); conditions: primary human bronchial epithelial cells; actives raise or lower the signal
# Outline: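 In this multiplexed primary-cell system, human bronchial epithelium received chemicals for 24 h before an ELISA for MMP1. Values reflect bidirectional fits normalised to the DMSO baseline.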
# [13] = read-out: Pselectin, SELP (gene 6403); assay: BSK_4H_Pselectin: BioMAP Diversity Plus: 4H Assay for Pselectin Biomarker Activity (AID 2283026; active means hit-call score of the fitted dose curve at least 0.9, where 1 is the maximum; inactive means score below 0.9); conditions: primary human endothelial cells (HUVEC); actives raise or lower the signal
# Outline: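 Bidirectional fits against DMSO gave the endpoint. Cells: primary human umbilical vein endothelium, chemical-treated for 24 h before ELISA detection of P-selectin.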
# [14] = BSK_BE3C_SRB: Viability Assessment in the BioMAP Diversity Plus: BE3C Assay (AID 2283028; active means hit-call score of the fitted dose curve at least 0.9, where 1 is the maximum; inactive means score below 0.9); conditions: primary human bronchial epithelial cells
# Outline: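 Cells (human bronchial epithelial, primary) are treated with chemicals, and after 24 h the parallel cultures are fixed in 10% TCA. These are then stained with 0.1% SRB and read at 560 nm. Gain or loss of signal is fitted relative to DMSO.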
# [15] = read-out: Thrombomodulin, THBD (gene 7056); assay: BSK_3C_Thrombomodulin: BioMAP Diversity Plus: 3C Assay for Thrombomodulin Biomarker Activity (AID 2283029; active means hit-call score of the fitted dose curve at least 0.9, where 1 is the maximum; inactive means score below 0.9); conditions: primary human endothelial cells (HUVEC); actives raise or lower the signal
# Outline: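 In a multiplexed primary-cell system, human umbilical vein endothelium received chemical and was assayed 24 h later for thrombomodulin by ELISA. Parallel cultures were SRB-stained (0.1% SRB after 10% TCA fixation, read at 560 nm) to flag cytotoxicity.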
# [16] = read-out: Vascular endothelial growth factor receptor 2 (Homo sapiens) (UniProt P35968); assay: BSK_4H_VEGFRII: BioMAP Diversity Plus: 4H Assay for Vascular endothelial growth factor receptor 2 (VEGFR2) Biomarker Activity (AID 2283031; active means hit-call score of the fitted dose curve at least 0.9, where 1 is the maximum; inactive means score below 0.9); conditions: primary human endothelial cells (HUVEC); actives raise or lower the signal
# Outline: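 ELISA read-out of VEGFRII in primary human umbilical vein endothelium, taken 24 h after chemical treatment. Responses are expressed relative to DMSO, with bidirectional fitting.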
# [17] = read-out: Human Leukocyte Antigen - DR isotype (HLADR), HLA-DRA (gene 3122); assay: BSK_BE3C_HLADR: BioMAP Diversity Plus: BE3C Assay for Human Leukocyte Antigen - DR isotype (HLADR) Biomarker Activity (AID 2283032; active means hit-call score of the fitted dose curve at least 0.9, where 1 is the maximum; inactive means score below 0.9); conditions: primary human bronchial epithelial cells; actives raise or lower the signal
# Outline: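 BioMAP BE3C format: human bronchial epithelium, 24 h compound treatment, ELISA detection of HLA-DR, with bidirectional analysis relative to DMSO.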
# [18] = read-out: Vascular cell adhesion molecule 1 (VCAM1), VCAM1 (gene 7412); assay: BSK_4H_VCAM1: BioMAP Diversity Plus: 4H Assay for Vascular cell adhesion molecule 1 (VCAM1) Biomarker Activity (AID 2283033; active means hit-call score of the fitted dose curve at least 0.9, where 1 is the maximum; inactive means score below 0.9;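 further: cell-surface VCAM-1 protein measured by ELISA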); conditions: primary human endothelial cells (HUVEC); actives raise or lower the signal
# Outline: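 In this human endothelial (HUVEC) system, biomarker ELISA was run 24 h after compound addition, and total protein in parallel wells was assessed by SRB at 560 nm; DMSO served as negative control.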
# [19] = read-out: Interferon-gamma inducible Protein 10 (IP10), CXCL10 (gene 3627); assay: BSK_BE3C_IP10: BioMAP Diversity Plus: BE3C Assay for Interferon-gamma inducible Protein 10 (IP10) Biomarker Activity (AID 2283034; active means hit-call score of the fitted dose curve at least 0.9, where 1 is the maximum; inactive means score below 0.9); conditions: primary human bronchial epithelial cells; actives raise or lower the signal
# Outline: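 BE3C cells (human bronchial epithelial, primary); 24 h exposure; ELISA for IP-10; DMSO-referenced bidirectional fit.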
# human Thyroid Receptor alpha (THRa1), THRA (gene 7067), sequence (P10827 whole entry, looked up, the tested form may be a part): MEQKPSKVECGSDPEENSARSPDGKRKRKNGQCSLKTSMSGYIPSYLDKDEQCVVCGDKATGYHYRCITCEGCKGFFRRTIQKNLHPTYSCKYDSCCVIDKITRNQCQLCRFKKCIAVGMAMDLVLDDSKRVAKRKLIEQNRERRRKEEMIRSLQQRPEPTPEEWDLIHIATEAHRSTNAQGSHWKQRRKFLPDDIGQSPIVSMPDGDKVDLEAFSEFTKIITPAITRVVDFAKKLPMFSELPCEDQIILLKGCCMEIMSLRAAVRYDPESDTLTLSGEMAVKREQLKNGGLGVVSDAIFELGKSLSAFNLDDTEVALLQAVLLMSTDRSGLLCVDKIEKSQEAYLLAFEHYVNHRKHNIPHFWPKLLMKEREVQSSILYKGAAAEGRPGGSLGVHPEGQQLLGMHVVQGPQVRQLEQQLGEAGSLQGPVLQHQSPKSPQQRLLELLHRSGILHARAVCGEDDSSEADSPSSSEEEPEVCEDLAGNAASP
# human Retinoid X Receptor beta (RXRb), RXRB (gene 6257), sequence (P28702 whole entry, looked up, the tested form may be a part): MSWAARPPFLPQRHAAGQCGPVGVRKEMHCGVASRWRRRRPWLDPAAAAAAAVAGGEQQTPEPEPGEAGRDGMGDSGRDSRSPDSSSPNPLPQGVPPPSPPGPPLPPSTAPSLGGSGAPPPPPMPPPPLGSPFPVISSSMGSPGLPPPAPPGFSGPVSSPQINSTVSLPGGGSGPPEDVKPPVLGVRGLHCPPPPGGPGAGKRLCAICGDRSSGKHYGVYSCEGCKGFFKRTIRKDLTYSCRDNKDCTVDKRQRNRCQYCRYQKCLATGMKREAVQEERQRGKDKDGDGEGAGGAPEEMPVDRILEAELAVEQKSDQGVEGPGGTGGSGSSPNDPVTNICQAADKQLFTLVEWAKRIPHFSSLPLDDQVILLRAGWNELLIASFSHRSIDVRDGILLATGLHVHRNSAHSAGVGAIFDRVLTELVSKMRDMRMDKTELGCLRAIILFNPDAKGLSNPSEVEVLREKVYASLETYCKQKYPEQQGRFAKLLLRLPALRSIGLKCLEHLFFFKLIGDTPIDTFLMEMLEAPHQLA
# human Vitamin D Receptor (VDR), VDR (gene 7421), sequence (P11473 whole entry, looked up, the tested form may be a part): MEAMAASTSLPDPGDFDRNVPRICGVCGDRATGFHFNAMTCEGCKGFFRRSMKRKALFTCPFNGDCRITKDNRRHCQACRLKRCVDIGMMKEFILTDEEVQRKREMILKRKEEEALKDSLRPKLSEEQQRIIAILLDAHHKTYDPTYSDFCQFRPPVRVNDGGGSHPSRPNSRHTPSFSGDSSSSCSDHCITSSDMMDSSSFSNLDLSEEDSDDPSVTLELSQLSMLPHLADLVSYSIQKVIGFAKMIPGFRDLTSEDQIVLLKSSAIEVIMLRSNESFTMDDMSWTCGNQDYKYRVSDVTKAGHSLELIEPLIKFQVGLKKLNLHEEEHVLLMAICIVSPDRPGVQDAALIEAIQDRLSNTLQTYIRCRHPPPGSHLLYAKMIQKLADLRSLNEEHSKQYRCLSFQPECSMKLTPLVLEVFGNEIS
# E-selectin (Homo sapiens), sequence (P16581 whole entry, looked up): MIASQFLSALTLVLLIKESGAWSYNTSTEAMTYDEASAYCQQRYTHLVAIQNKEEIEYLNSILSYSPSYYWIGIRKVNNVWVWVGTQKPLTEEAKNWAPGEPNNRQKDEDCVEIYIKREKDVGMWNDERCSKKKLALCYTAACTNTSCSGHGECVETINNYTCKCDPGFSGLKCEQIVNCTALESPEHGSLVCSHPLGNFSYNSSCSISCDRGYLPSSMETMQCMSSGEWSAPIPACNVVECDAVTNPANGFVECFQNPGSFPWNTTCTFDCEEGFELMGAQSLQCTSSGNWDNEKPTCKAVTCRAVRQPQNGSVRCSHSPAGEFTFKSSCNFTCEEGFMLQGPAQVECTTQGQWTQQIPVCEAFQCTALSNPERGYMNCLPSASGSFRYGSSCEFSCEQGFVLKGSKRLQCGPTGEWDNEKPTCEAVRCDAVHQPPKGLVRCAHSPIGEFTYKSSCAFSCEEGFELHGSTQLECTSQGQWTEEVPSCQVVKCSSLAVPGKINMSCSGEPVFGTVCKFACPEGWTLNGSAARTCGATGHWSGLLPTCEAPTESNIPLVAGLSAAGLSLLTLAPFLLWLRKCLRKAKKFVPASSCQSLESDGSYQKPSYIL
smiles,measurement,setting,value
Cc1ccc(C2OC[C@@H]3OC(c4ccc(C)cc4)O[C@H]([C@H](O)CO)[C@@H]3O2)cc1 (some centres not stated),outcome,[1],inactive
same,outcome,[2],inactive
same,outcome,[3],inactive
CC(C)c1ccc2cc(C(C)C)ccc2c1,AC50,[1],20.8 µM (active)
same,outcome,[2],inactive
same,outcome,[3],inactive
O=S1(=O)OC(c2ccc(O)cc2)(c2ccc(O)cc2)c2ccccc21,outcome,[1],inactive
same,outcome,[2],inactive
same,outcome,[3],inactive
O=C(O)CCCC[C@@H]1SC[C@@H]2NC(=O)N[C@@H]21,outcome,[1],inactive
same,outcome,[2],inactive
same,outcome,[3],inactive
CCOC(=O)Cc1cccc2ccccc12,AC50,[1],89.4 µM (active)
same,outcome,[2],inactive
same,outcome,[3],inactive
CC(C)=CCCC(C)C=O (configuration not stated),outcome,[1],inactive
same,outcome,[2],inactive
same,outcome,[3],inactive
C1=CCCC1,outcome,[1],inactive
same,outcome,[2],inactive
same,outcome,[3],inactive
Cc1cc(=O)n(-c2ccccc2)n1C,outcome,[1],inactive
same,outcome,[2],inactive
same,outcome,[3],inactive
O=C1c2cccc(O)c2C(=O)c2c(O)cc(CO)cc21,outcome,[1],inactive
same,outcome,[2],inactive
same,outcome,[3],inactive
Cc1cc(C)c(C)c(O)c1,outcome,[1],inactive
same,outcome,[2],inactive
same,outcome,[3],inactive
CN1C(=O)N(C)C(O)C1O (configuration not stated),outcome,[1],inactive
same,outcome,[4],inactive
same,outcome,[5],inactive
same,outcome,[6],inactive
same,outcome,[7],inactive
same,outcome,[8],inactive
same,outcome,[9],inactive
same,outcome,[10],inactive
same,outcome,[11],inactive
same,outcome,[12],inactive
same,outcome,[13],inactive
same,outcome,[14],inactive
same,outcome,[15],inactive
same,outcome,[16],inactive
same,outcome,[17],inactive
same,outcome,[18],inactive
same,outcome,[19],inactive
CC(C)(C)C(=O)CCc1ccc(Cl)cc1,outcome,[1],inactive
same,outcome,[2],inactive
same,outcome,[3],inactive
CCCCCCCCCCCCCCCC[n+]1ccccc1,outcome,[1],inactive
same,AC50,[3],26.8 µM (active)
CC(C)(C)c1ccc(OC(=O)c2ccccc2O)cc1,AC50,[1],177 µM (active)
same,outcome,[3],inactive
C=CCCCCCCCCC(=O)OCCCC,AC50,[1],104 µM (active)
same,outcome,[3],inactive
NCCCN1CCN(CCCN)CC1,outcome,[1],inactive
same,outcome,[2],inactive
same,outcome,[3],inactive
CN(C)c1ccc(N=Nc2ccccc2C(=O)O)cc1,outcome,[1],inactive
same,outcome,[3],inactive
CCOC(=O)[C@H](C)O,outcome,[1],inactive
same,outcome,[3],inactive
CCN(CC#N)c1cccc(C)c1,outcome,[1],inactive
same,outcome,[3],inactive
CCCCCCCC/C=C\CCCCCCCC(=O)OCCO,AC50,[1],17.7 µM (active)
same,outcome,[3],inactive
